Compound activity (PubChem BioAssay)
Hits are enriched below; roughly 3.2% of the tested compounds scored in any of these assays.
Sm TGR inh = qHTS Assay for the Inhibitors of Schistosoma Mansoni Peroxiredoxins | Potency, µM (highest dose often 114 µM), usual class: inhibitors | 360,000 tested, 3% active | purified TGR, DTNB reduction, TNB absorbance 405 nm; also: nearly all actives have a fitted effect of over 60% in size
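TGR 20 nM + NADPH 100 uM (dispensed conc.), cpd preinc 15 min RT; start with NADPH (500 uM addition) then DTNB (15 mM addition). Kinetic TNB absorbance, 405 nm filter. Four-parameter Hill fit across titration.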
LmPK inh = qHTS Assay for Inhibitors of Leishmania Mexicana Pyruvate Kinase (LmPK); Potency, µM (doses to about 57.5 µM), most hits filed as inhibitors; purified LmPK, Kinase-Glo ATP luminescence, 1 h; 290,000 tested, 0.37% active; Q27686
Target sequence (Q27686 whole entry, looked up): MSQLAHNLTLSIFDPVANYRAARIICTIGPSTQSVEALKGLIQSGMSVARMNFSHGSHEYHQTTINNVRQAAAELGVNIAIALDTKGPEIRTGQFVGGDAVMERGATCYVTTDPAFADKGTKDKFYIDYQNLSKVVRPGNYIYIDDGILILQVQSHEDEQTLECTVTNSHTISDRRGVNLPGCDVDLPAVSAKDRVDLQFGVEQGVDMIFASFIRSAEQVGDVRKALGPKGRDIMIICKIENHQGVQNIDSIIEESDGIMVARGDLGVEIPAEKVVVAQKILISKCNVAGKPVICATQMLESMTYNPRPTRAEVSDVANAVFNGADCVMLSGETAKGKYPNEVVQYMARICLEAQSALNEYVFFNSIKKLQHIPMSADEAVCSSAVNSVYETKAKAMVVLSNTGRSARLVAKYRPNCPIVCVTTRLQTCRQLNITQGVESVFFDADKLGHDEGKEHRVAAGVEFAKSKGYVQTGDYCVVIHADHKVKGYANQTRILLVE
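Pyruvate kinase activity monitored as ATP production (luciferase luminescence). Conditions: 0.1 nM enzyme, 0.5 mM PEP, 0.1 mM ADP, 1 h, RT; normalized against uninhibited and no-enzyme wells.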
AMA1-RON2 inh = qHTS for Inhibitors of AMA1-RON; Towards Development of Antimalarial Drug Lead: Primary Screen | AID 720542, 2013 | 360,000 tested, 0.2% active | Plasmodium falciparum AMA1 (3D7) - RON2 peptide interaction | AlphaScreen AMA1-biotinylated RON2 peptide binding | Potency, µM (highest dose often 58.2 µM), usual class: inhibitors; also: nearly all actives have a fitted effect of over 45% in size
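AMA1 (3D7) with his tag at 25 nM final met compounds first, then biotinylated RON2 peptide at 25 nM; detection used donor plus acceptor beads, 10 µg/mL apiece, read by AlphaScreen after 30 min at room temperature.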
Tb PYK inh = qHTS of Trypanosoma Brucei Inhibitors; TbPYK enzyme, Kinase-Glo Plus ATP luminescence, 45 min; pyruvate kinase (Trypanosoma brucei), Q57TT1; 410,000 tested, 0.12% active; Potency, µM (titrated, usually from 76.8 µM), actives largely listed as inhibitors; also: nearly all actives have a fitted effect of over 50% in size
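Readout: single end-point luminescence (Kinase-Glo Plus, 10 min). Reaction conditions were TbPYK/substrate plus 130 uM ADP, 45 min at RT, pH 7.2 TEA buffer. No-enzyme wells served as controls, and data were normalized before concentration-response fitting.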
RE007 growth inh = qHTS Assay for Inhibitors of the HIV-1 protein Vpr | S. pombe RE007 Vpr strain, BacTiter-Glo ATP luminescence, 24 h | Potency, µM (top dose mostly 92.2 µM), usual class: inhibitors | 360,000 tested, 0.21% active; active = well fitted falling curve with a large enough effect; inconclusive = small, poorly fitted or top-dose-only effect; inactive = no such curve, though single readings can be large or run the other way; also: nearly all actives have a fitted effect of over 50% in size
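Fission yeast strain RE007, carrying one chromosomally integrated HIV-1 vpr copy, was seeded at OD 0.01 in PMG+AL medium with 23 nL pinned compound. After 24 h at 30 °C and 99% humidity, viability was read by BacTiter-Glo luminescence.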
A number is an active result. Unless noted, calls follow the shape of the dose curve; as a rule, active = well fitted curve in the direction sought with a large enough effect; inconclusive = small, poorly fitted or top-dose-only effect, or another doubt; inactive = no such curve, though single readings can be large; an effect the other way counts as inactive or inconclusive.

How did CCC1=NN2C(=N)/C(=C\c3ccc(SCc4ccco4)o3)C(=O)N=C2S1 do in these assays?
Sm TGR inh: 50.1µM; LmPK inh: inactive; AMA1-RON2 inh: inactive; Tb PYK inh: inactive; RE007 growth inh: inactive

What do the screens show for `C/C=C\C=C/C(=O)Nc1cccc(C2=NOC3(C2)C[C@@H](C(N)=O)N(C(=O)c2ccccc2)C3)c1` (some centres undefined)?
Sm TGR inh: 3.16µM; LmPK inh: inactive

How did CCCC(=O)OCCNc1cc(SCCC(=O)OC)c2nonc2c1[N+](=O)[O-] do in these assays?
Sm TGR inh: 3.55µM; LmPK inh: inactive; AMA1-RON2 inh: inactive; Tb PYK inh: inactive; RE007 growth inh: inactive

Results for CCc1ccc(-c2nc(CS(=O)CC(=O)NCCc3ccc(Cl)cc3)c(C)o2)cc1 (centres undefined) ?
Sm TGR inh: 32µM; Tb PYK inh: inactive

What do the screens show for `COc1cc(/C=C2\CCCc3c2nc2ccccc2c3C(=O)O)cc([N+](=O)[O-])c1O`?
Sm TGR inh: inactive; LmPK inh: inactive; AMA1-RON2 inh: inconclusive; Tb PYK inh: inactive; RE007 growth inh: inactive

Results for COc1cccc(NC(=O)c2nc(S(C)(=O)=O)ncc2Cl)c1 ?
Sm TGR inh: 10µM; LmPK inh: inactive; AMA1-RON2 inh: inactive; Tb PYK inh: inactive; RE007 growth inh: inactive

Results for O=C1NC(=O)N(c2ccccc2)C(=O)/C1=C/c1ccc(Sc2ccccc2)o1 ?
Sm TGR inh: 25µM; LmPK inh: inconclusive; AMA1-RON2 inh: inactive; Tb PYK inh: inconclusive; RE007 growth inh: inactive

What do the screens show for `COc1cccc(CNC(=O)CN2C(=O)N(c3ccc(C)cc3C)S(=O)(=O)c3ccccc32)c1OC`?
Sm TGR inh: inactive; Tb PYK inh: inactive

What do the screens show for `CC(/C=N/n1c(-c2cccnc2)n[nH]c1=S)=C\c1ccco1`?
Sm TGR inh: 39.8µM; LmPK inh: inactive; AMA1-RON2 inh: inactive; Tb PYK inh: inconclusive; RE007 growth inh: inactive

How did Cc1ccc(S(=O)(=O)c2c(N)n(CCN3CCOCC3)c3nc4ccccc4nc23)cc1C do in these assays?
Sm TGR inh: inactive; LmPK inh: inactive; AMA1-RON2 inh: inactive; Tb PYK inh: inactive; RE007 growth inh: inactive

How did CC(NC(=O)c1sc2ncccc2c1-n1cccc1)c1ccccc1 (centres undefined) do in these assays?
Sm TGR inh: inactive; Tb PYK inh: inactive

How did COc1ccc(NC(=O)Cn2ccn(-c3ccc(C)c(C)c3)c(=O)c2=O)cc1Cl do in these assays?
Sm TGR inh: inactive; Tb PYK inh: inactive

What do the screens show for `O=C(Nc1nc(-c2ccco2)c(-c2ccco2)s1)C1CC(=O)N(c2ccc3c(c2)OCCO3)C1` (centres undefined)?
Sm TGR inh: 11µM; LmPK inh: inactive; AMA1-RON2 inh: 10µM; Tb PYK inh: inconclusive; RE007 growth inh: inactive

Results for Cc1ccc(-n2nnnc2-c2ccco2)cc1 ?
Sm TGR inh: inactive; LmPK inh: inactive; AMA1-RON2 inh: inactive; Tb PYK inh: inactive; RE007 growth inh: inactive

Results for COc1ccc(C(C)=O)cc1COC(=O)c1ccc(C)c(S(=O)(=O)N2CCOCC2)c1 ?
Sm TGR inh: 3.5µM; AMA1-RON2 inh: inactive; Tb PYK inh: inactive; RE007 growth inh: inactive

What do the screens show for `Cc1nn(-c2nc3ccccc3[nH]2)c(N)c1-c1ccccc1`?
Sm TGR inh: inactive; LmPK inh: inactive; AMA1-RON2 inh: inactive; Tb PYK inh: inactive; RE007 growth inh: 28µM

What do the screens show for `COc1ccc(CNC(=O)Cn2ncn3c(cc4ccccc43)c2=O)cc1`?
Sm TGR inh: inactive; LmPK inh: inactive; AMA1-RON2 inh: inactive; Tb PYK inh: inactive; RE007 growth inh: inactive

Results for CCCCc1nn2c(=O)cc(COC(=O)CNC(=O)c3ccccc3C)nc2s1 ?
Sm TGR inh: inactive; Tb PYK inh: inactive

Results for CCN(CC)C(=O)CSC1=N/C(=C/c2ccco2)C(=O)N1c1ccc(OC)c(Cl)c1 ?
Sm TGR inh: inconclusive; LmPK inh: inactive; AMA1-RON2 inh: inactive; Tb PYK inh: inactive; RE007 growth inh: inactive

What do the screens show for `Cc1ccc(C(=O)Nc2nc(C)c(C)s2)o1`?
Sm TGR inh: inactive; LmPK inh: 14µM; AMA1-RON2 inh: inactive; Tb PYK inh: inactive; RE007 growth inh: inactive

Results for CCCn1c(SCC(=O)NCc2ccco2)nnc1-c1ccncc1 ?
LmPK inh: inactive; AMA1-RON2 inh: inactive; Tb PYK inh: inactive; RE007 growth inh: inactive

How did CC1=C(C)C(OCCBr)N(c2cc(O)c(Cl)cc2F)C1=O (centres undefined) do in these assays?
Sm TGR inh: 28µM; LmPK inh: inactive; AMA1-RON2 inh: inactive; Tb PYK inh: inactive; RE007 growth inh: inactive

How did COc1cc(/C=C2\CC/C(=C\c3cc(OC)c(OC)c(OC)c3)C2=O)cc(OC)c1OC do in these assays?
Sm TGR inh: inactive; LmPK inh: inactive; AMA1-RON2 inh: inactive; Tb PYK inh: inactive; RE007 growth inh: inactive

Results for OCCN(Cc1cccnc1)Cc1ccccn1 ?
AMA1-RON2 inh: 14.1µM; Tb PYK inh: inactive; RE007 growth inh: inactive

Results for c1ccc(-c2cnc(-c3ccccn3)nn2)cc1 ?
AMA1-RON2 inh: inconclusive; Tb PYK inh: inactive; RE007 growth inh: inconclusive

Results for COC(=O)C1=C(C)NC(=O)NC1c1ccc(-c2ccccc2Cl)o1 (centres undefined) ?
Sm TGR inh: 25µM; LmPK inh: inactive; AMA1-RON2 inh: inactive; Tb PYK inh: inactive; RE007 growth inh: inactive

What do the screens show for `CCOC(=O)C1Nc2ccc(Br)cc2C2C=CCC12` (centres undefined)?
Sm TGR inh: 28µM; LmPK inh: inactive; AMA1-RON2 inh: inactive; Tb PYK inh: inconclusive; RE007 growth inh: inactive

What do the screens show for `COCCN=C1N[C@@H](c2ccc(Br)cc2)C(C(=O)OC)=C(C)N1Cc1ccccc1`?
Sm TGR inh: inactive; LmPK inh: inactive; AMA1-RON2 inh: inactive; Tb PYK inh: inactive; RE007 growth inh: inactive

Results for O=C1C2C3C=CC(C2C(=O)N1c1ccccc1O)C1C2C(=O)N(c4ccccc4O)C(=O)C2C31 (centres undefined) ?
Sm TGR inh: inactive; LmPK inh: inactive; AMA1-RON2 inh: inactive; Tb PYK inh: inactive; RE007 growth inh: inactive

Results for CC(C)Oc1cccc(C(=O)NC(=S)Nc2ccc(Cl)c(C(=O)O)c2)c1 ?
Sm TGR inh: 40µM; LmPK inh: inactive; AMA1-RON2 inh: inactive; Tb PYK inh: inactive; RE007 growth inh: inactive
